Experimental data reported in publication PMC6212790, “How bacterial xenogeneic silencer rok distinguishes foreign from self DNA in its resident genome”.
Over roughly 33,000 sequences, “e-score” has its median near -0.038; the highest 2% begin near 0.33. The sample as a whole holds a higher share of the highest values than the screen did.

Target: T1, GST-Rok-C97-191 (Bacillus subtilis subsp. subtilis str. …, UniProt O34857 97-191)
T1 sequence: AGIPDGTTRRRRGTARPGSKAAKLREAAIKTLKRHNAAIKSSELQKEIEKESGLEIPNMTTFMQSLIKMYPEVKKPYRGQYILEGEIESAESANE
Test: protein binding microarray; Rok is a gene silencer of Bacillus subtilis; high values mean tight binding
Conditions: protein: recombinant; tags: GST (pTH5325, pDEST15-Magic modified); dsDNA, one strand shown
Procedure, shortened: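 Every oligonucleotide joins a 25-mer constant primer to a 35-mer variable part drawn from a de Bruijn sequence of order 10, so each non-palindromic 8-mer appears at least 32 times and each palindromic 8-mer 16 times. The preference for every 8-mer is reported as a unitless, rank-based enrichment score (E-score). This score spans 0.5 for the most favored 8-mer to −0.5 for the most disfavored.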

| Sequence | binding signal [E-score] |
| --- | --- |
| CTGCTATA | 0.039 |
| CTATACAA | 0.3 |
| ATTGGTAA | 0.258 |
| ACATCGAG | 0.0748 |
| AAGGACTG | -0.0637 |
| GTAGTGTA | 0.118 |
| AATGTATG | 0.309 |
| CCTAGTAC | 0.0475 |
| CAGTACTA | 0.264 |
| ACTACTCA | 0.265 |
| GAACTATC | 0.261 |
| AGCCAATA | -0.0503 |
| GATATATC | 0.403 |
| AGTAGCAA | 0.277 |
| AGATATCA | 0.0773 |
| AATTGGTA | 0.331 |
| ACCGGTAA | 0.192 |
| ATATTATC | 0.245 |
| ACAAGCAC | 0.019 |
| ATAATATA | 0.435 |
| ATTTAGGG | -0.024 |
| GTGCAGTA | 0.196 |
| CAATAATA | 0.312 |
| GAGTCTTA | -0.0226 |
| ATGGGGCC | -0.169 |

| Sequence | binding signal [E-score] |
| --- | --- |
| CCCAGCAG | -0.112 |
| AAGTAGAT | 0.407 |
| AATTGCTA | 0.328 |
| AAATATTA | 0.355 |
| CTAAGCGA | -0.171 |
| AAGATATC | 0.2 |
| AGCCATAA | 0.127 |
| AAGCTACT | 0.195 |
| CACTAGTG | -0.0787 |
| GAATGGTA | 0.39 |
| AGCTAGAT | 0.152 |
| AATACTCT | 0.131 |
| AAGAATCT | 0.0962 |
| AGTACTAG | 0.334 |
| AATTTAAT | 0.321 |
| ATGCGGCG | -0.186 |
| CTTATATA | 0.321 |
| TAGAAATA | 0.416 |
| GTTAATTA | 0.19 |
| ATTAGTTG | 0.118 |
| ATTTCTTC | 0.204 |
| ACTGACCA | -0.00734 |
| AATATACC | 0.353 |
| GTATAACA | 0.141 |
| AATTTCGC | 0.151 |

| Sequence | binding signal [E-score] |
| --- | --- |
| GTAACTGA | 0.203 |
| GTTAGATA | 0.321 |
| AGGTGAAG | -0.109 |
| ATACCTAT | 0.323 |
| ACTACTCT | 0.19 |
| CATGGAAC | -0.0493 |
| GATATATA | 0.358 |
| TAGTAGCA | 0.316 |
| AATAGATT | 0.352 |
| TGCTACCA | 0.099 |
| GCCCACAA | -0.0476 |
| ACGGTTAT | 0.165 |
| ACGTTCAC | 0.0772 |
| CATTGTAC | 0.109 |
| GAAATCTA | 0.383 |
| AAGTAGAA | 0.363 |
| ACTAACTA | 0.367 |
| CGTCCACG | -0.161 |
| CATGTAGA | 0.327 |
| GTAGTAGA | 0.368 |
| AGTAAATA | 0.425 |
| CACTATCA | 0.175 |
| ATCCTGTA | 0.176 |
| ACATCGCG | 0.139 |
| CTACTAGA | 0.293 |

| Sequence | binding signal [E-score] |
| --- | --- |
| CATCATTC | 0.0109 |
| ATCTATCA | 0.451 |
| ATCTACAG | 0.309 |
| TAATAGCA | 0.276 |
| AGTAGATG | 0.29 |
| TATTTCCA | 0.228 |
| AAATACTA | 0.434 |
| AACAACAA | 0.1 |
| GAATCGCA | -0.139 |
| AAGTTGCA | 0.0502 |
| AAATAGAC | 0.0478 |
| ATAACTAC | 0.323 |
| CGCAACCG | 0.0123 |
| GACTCTCA | -0.0851 |
| TGCGGCAA | 0.0751 |
| GACTTTAC | -0.0515 |
| AAGTTGGA | -0.145 |
| AATGTACA | 0.34 |
| AGGAGAAA | 0.073 |
| AAAAAATG | -0.032 |
| GAGAACTA | 0.242 |
| ACCCACGT | -0.188 |
| GAGTGTAA | 0.0764 |
| AACGTGGA | 0.103 |
| CAGGTAGA | 0.223 |

| Sequence | binding signal [E-score] |
| --- | --- |
| CACAACTA | 0.199 |
| AGGCCTAG | 0.0496 |
| ACTAGCTA | 0.397 |
| GATAGATA | 0.347 |
| GCTTGAAC | -0.0848 |
| ACCACCAT | -0.0276 |
| AGGAAGGA | -0.123 |
| AGACTACC | 0.268 |
| TGAAGTAA | 0.132 |
| GGAGTAAA | 0.000261 |
| GAGCTAGC | 0.0567 |
| GCGGCCAA | -0.114 |
| GTAAGATA | 0.229 |
| CCTACTAA | 0.101 |
| ATAGTGTA | 0.346 |
| GCTAAATA | 0.32 |
| TACAGTCA | 0.144 |
| CTATATTC | 0.274 |
| GTCTATAA | 0.0588 |
| ATACGTAA | 0.371 |
| GAGAAAAA | 0.0631 |
| AATATGTC | 0.135 |
| ACCACAGA | 0.0469 |
| ACATCTTC | 0.0581 |
| CGATAGAG | -0.176 |

| Sequence | binding signal [E-score] |
| --- | --- |
| CTACTTTC | 0.275 |
| AGCGCAAG | -0.0906 |
| TACTATAA | 0.408 |
| AAGTAAAT | 0.359 |
| GTTGAATA | 0.173 |
| AAGGTTGA | 0.063 |
| AACTAGTA | 0.47 |
| TCTAGAAA | 0.205 |
| CTTAACTA | 0.273 |
| AAATTACG | 0.273 |
| GTCGGAAC | 0.0505 |
| CTATGGTA | 0.211 |
| GTACCACA | 0.0685 |
| AAACTAGG | 0.285 |
| ATCTACGA | 0.333 |
| GTAAATTA | 0.378 |
| ATATCTAC | 0.377 |
| TGAATTAA | 0.0945 |
| ACTTTCAT | 0.0835 |
| ATCGAGGC | -0.159 |
| GAAGCGTC | -0.188 |
| GTTAATGA | 0.082 |
| GAATATTA | 0.2 |
| ATTTAGTG | 0.0465 |
| AACTTATC | 0.168 |

| Sequence | binding signal [E-score] |
| --- | --- |
| CAACTATA | 0.277 |
| ATAATTTC | 0.36 |
| AAAGTACA | 0.366 |
| ATACCTAG | 0.253 |
| GTGCGGGA | -0.196 |
| AAACTATT | 0.448 |
| TAACAATA | 0.292 |
| AGCTAGTA | 0.336 |
| AAGCTGCC | -0.171 |
| GACTACCA | 0.141 |
| AACCGGTA | 0.182 |
| ATTGTATA | 0.317 |
| CTACTAAA | 0.379 |
| ATGCGCGG | -0.168 |
| ACTATAGG | 0.148 |
| TCTATGCA | 0.172 |
| TCCCTCGA | -0.0813 |
| AGTAACTC | 0.0388 |
| AAAGCCAT | -0.088 |
| AGCGGACG | 0.000189 |
| ATAATGTC | 0.112 |
| CGATTATC | 0.0925 |
| CAATGTTA | 0.195 |
